Assay [1] has as its target Lysosomal acid glucosylceramidase (Homo sapiens) (UniProt P04062). The assay can be described thus: Glucocerebrosidase-p2 (AID 348; in the data active = potency below about 10 µM; also: potency is read from the fitted curve at half-maximal effect). As to conditions: purified GBA, blue fluorogenic substrate, 40 min. The method, boiled down: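 Compounds titrated from 0.6 nM upwards against 0.2 nM enzyme in pH 5.9 citric acid/KH2PO4, taurocholate, tween-20; blue fluorogenic substrate 80 uM, 40 min room temperature, stopped and read Ex 365/Em 440 for AC50.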

A short description of assay [2]: AP1 Signaling Pathway (AID 357).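 Also: ME-180 reporter cells stimulated with EGF at its EC50 level; % is scaled to controls: 0 for no effect and ±100 for the full control effect.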 As to conditions: ME-180 AP-1-bla reporter, EGF-induced, beta-lactamase ratio, 5 h; at 7.69 µM (top of the series) unless noted. The essentials:
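Beta-lactamase reporter under AP-1 response element, ME-180 background. Stimulus: EC50 EGF. Compound exposure 5 h, 37 °C. Detection: CCF4, 2.5 h RT, 460/530 nm. Values: AC50 from titration.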

Assay [3] in a line: NFAT Signaling Pathway (AID 444).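 Also: carbachol stimulus at about its EC50 of 1 µM final; % is scaled to controls: 0 for no effect and ±100 for the full control effect.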 Particulars: Jurkat NFAT-bla M1, carbachol, beta-lactamase ratio, 5 h; at 7.69 µM (top of the series) unless noted. The essentials:
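Jurkat cells carrying an NFAT-driven β-lactamase reporter and co-transfected muscarinic M1 receptor were treated with compound plus carbachol (1 uM final, an EC50 level) for 5 h at 37 °C. CCF4 loading followed for 1 h at RT; 460/530 nm ratio gave %activity.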

Assay [4] is described as follows: Stat Signaling Pathway (AID 446).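 Also: ME-180 cervical cancer cells given 40 pM IL-6 alongside compound; SIE-controlled beta-lactamase reporter measured as 460/530 nm FRET emission ratio; % is scaled to controls: 0 for no effect and ±100 for the full control effect.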 Particulars: ME-180 SIE beta-lactamase reporter, IL-6 stimulated, 5 h; at 7.69 µM (top of the series) unless noted. The method, boiled down: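 ME-180 cells carrying a SIE-driven beta-lactamase reporter are stimulated with 40 pM IL-6 for 5 h at 37C in the presence of compound. The 460/530 nm FRET substrate ratio is read after 2.5 h at RT. Data are normalised to 300 pM IL-6 and to 125 nM JAK inhibitor controls.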

In assay [5] the target is Glucocorticoid receptor (Homo sapiens) (UniProt P04150). The assay can be described thus: GR-EFC Redistribution (AID 451; calls by dose curve; also: potency is read from the fitted curve at half-maximal effect). Particulars: CHO-K1 GR-EFC translocation, beta-gal luminescence, 2 h. The method, boiled down:
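CHO-K1 cells stably expressing nuclear-localized β-gal enzyme acceptor and GR fused C-terminally to the enzyme donor fragment; ligand-driven nuclear translocation restores β-gal by complementation. Compounds titrated up to 46 uM final, 2 h at 37 °C; luminescence read.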

In assay [6] the target is Mitogen-activated protein kinase 10 (Mus musculus) (UniProt Q61831). The assay can be described thus: JNK3 AlphaScreen Assay (AID 530).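 Also: kinase came from lysate of stimulated human HepG2 cells; signal reports phosphorylation of biotinylated GST-cJun 1-79 at Ser73 with 10 µM ATP; % is scaled to controls: 0 for no effect and ±100 for the full control effect.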 As to conditions: JNK3 lysate, c-Jun phosphorylation; series mostly up to 57.1 µM. The essentials:
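Inhibitors reduce antibody binding to phosphorylated biotin-cJun, lowering AlphaScreen luminescence. Lysates from HepG2 cells pre-activated by IL-1beta plus TNF-alpha supplied JNK3; compounds were titrated.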
(In general: Bead proximity is the source of the signal in Alpha formats.)

Assay [7] has as its target 3',5'-cyclic-AMP phosphodiesterase 4B (Homo sapiens) (UniProt Q07343). The assay can be described thus: qHTS Assay for Inhibitors of PDE-IV (AID 607; active = well fitted activation curve with a large enough effect in the main read-out, with a control signal flat, not every such curve was filed as active; also: % of control where 0% means no effect). Particulars: HEK293 ACTOne CNG channel cells, membrane potential fluorescence; series mostly up to 22.9 µM. The essentials:
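HEK293 ACTOne cells with CNG channel (1000/well), endogenous PDE4; membrane potential dye, compounds up to 22.9 uM final. Fluorescence Ex 535/Em 590; RO 20-1724 (100 uM final) as reference.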
On the technique in general: qHTS replaces the single test concentration by a dilution series.

A short description of assay [8]: Primary qHTS for small molecule stabilizers of the endoplasmic reticulum resident proteome: Secreted ER Calcium Modulated Protein (SERCaMP) assay (AID 1508630; active = well fitted curve in the direction sought with a large enough effect; an effect the other way counts as inactive or inconclusive; also: % is scaled to controls: 0 for no effect and ±100 for the full control effect). As to conditions: SH-SY5Y GLuc-SERCaMP (Gaussia luciferase released on ER calcium loss) secretion, thapsigargin, luminescence; series mostly up to 38.4 µM. The essentials:
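GLuc-SERCaMP-expressing SH-SY5Y cells, pretreated 16 h with compound, are challenged with thapsigargin to empty ER calcium stores; after 4 h, coelenterazine is added directly to the medium and luminescence is imaged.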

Assay [9] addresses Cytochrome P450 3A4 (Homo sapiens) (UniProt P08684). The assay can be described thus: qHTS Assay for Inhibitors and Substrates of Cytochrome P450 3A4 (AID 884; active = well fitted curve in the direction sought with a large enough effect; an effect the other way counts as inactive or inconclusive; also: % is scaled to controls: 0 for no effect and ±100 for the full control effect; nearly all actives have a fitted effect of over 50% in size). As to conditions: recombinant CYP3A4, Luciferin-PPXE luminescence; series mostly up to 57.1 µM. The method, boiled down:
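20 nM human CYP3A4 with 25 uM Luciferin-PPXE (at KM) in 200 mM KPO4, preincubated 10 min with compound; NADPH regeneration started a 60 min RT reaction. Luciferin detected by luminescence, normalized to 57 uM ketoconazole as full inhibition.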

Assay [10] shares this target. The assay can be described thus: qHTS Assay for Activators of Cytochrome P450 3A4 (AID 885; active = well fitted curve in the direction sought with a large enough effect; an effect the other way counts as inactive or inconclusive; also: potency is read from the fitted curve at half-maximal effect; nearly all actives have a fitted effect of over 65% in size). As to conditions: recombinant CYP3A4, Luciferin-PPXE luminescence, 60 min; series mostly up to 57.1 µM. The method, boiled down: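 Human CYP3A4 (20 nM) with Luciferin-PPXE at 25 uM (its KM) in 200 mM KPO4; 10 min compound preincubation, then NADPH regeneration and 60 min reaction at RT. Luciferin read by luminescence; normalized to 57 uM ketoconazole full inhibition.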

A number with no mark means an inactive call. Inconclusive results are not listed. Calls of active or inactive are those of the source. Unless noted, calls follow the shape of the dose curve; as a rule, active = well fitted curve in either direction with a large enough effect (not every such curve was filed as active); inconclusive = small, poorly fitted or top-dose-only effect, or another doubt; inactive = flat fitted curve, though single readings scatter.

The results in this text go back to PubChem BioAssay (NCATS).

Lysosomal acid glucosylceramidase (Homo sapiens), sequence (P04062 whole entry, looked up): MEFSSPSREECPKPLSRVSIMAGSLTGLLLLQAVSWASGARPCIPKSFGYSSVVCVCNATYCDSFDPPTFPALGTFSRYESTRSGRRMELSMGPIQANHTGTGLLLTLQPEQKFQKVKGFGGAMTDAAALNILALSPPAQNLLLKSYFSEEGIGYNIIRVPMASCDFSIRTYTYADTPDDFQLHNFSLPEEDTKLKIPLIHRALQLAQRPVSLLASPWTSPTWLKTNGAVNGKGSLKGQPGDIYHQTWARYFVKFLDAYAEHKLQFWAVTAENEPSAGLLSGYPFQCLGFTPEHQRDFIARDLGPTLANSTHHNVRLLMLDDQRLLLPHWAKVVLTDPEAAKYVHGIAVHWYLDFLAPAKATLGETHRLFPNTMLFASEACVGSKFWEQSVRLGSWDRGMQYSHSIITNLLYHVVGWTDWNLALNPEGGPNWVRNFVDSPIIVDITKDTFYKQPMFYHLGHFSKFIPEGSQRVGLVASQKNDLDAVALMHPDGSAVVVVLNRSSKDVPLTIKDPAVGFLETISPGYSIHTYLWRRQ
Glucocorticoid receptor (Homo sapiens), sequence (P04150 whole entry, looked up, the tested form may be a part): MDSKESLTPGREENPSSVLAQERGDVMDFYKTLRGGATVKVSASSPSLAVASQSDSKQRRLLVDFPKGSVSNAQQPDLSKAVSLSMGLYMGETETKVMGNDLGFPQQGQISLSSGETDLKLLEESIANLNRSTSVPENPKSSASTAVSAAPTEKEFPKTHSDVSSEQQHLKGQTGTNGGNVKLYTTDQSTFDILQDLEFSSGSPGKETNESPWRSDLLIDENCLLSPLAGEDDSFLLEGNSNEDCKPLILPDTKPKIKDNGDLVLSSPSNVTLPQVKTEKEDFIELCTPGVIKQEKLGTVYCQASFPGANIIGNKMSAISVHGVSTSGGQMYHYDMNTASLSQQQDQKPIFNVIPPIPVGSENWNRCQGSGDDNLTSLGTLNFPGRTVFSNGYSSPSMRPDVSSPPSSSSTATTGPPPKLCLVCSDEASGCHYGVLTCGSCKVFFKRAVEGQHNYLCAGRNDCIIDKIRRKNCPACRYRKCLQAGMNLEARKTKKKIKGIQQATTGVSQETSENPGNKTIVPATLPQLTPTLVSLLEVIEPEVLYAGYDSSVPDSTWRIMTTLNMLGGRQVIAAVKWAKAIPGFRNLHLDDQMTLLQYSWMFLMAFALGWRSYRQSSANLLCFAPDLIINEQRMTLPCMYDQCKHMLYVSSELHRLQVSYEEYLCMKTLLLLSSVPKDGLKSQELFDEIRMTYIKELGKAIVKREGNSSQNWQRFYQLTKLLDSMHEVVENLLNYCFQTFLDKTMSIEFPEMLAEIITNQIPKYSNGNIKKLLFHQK
3',5'-cyclic-AMP phosphodiesterase 4B (Homo sapiens), sequence (Q07343 whole entry, looked up): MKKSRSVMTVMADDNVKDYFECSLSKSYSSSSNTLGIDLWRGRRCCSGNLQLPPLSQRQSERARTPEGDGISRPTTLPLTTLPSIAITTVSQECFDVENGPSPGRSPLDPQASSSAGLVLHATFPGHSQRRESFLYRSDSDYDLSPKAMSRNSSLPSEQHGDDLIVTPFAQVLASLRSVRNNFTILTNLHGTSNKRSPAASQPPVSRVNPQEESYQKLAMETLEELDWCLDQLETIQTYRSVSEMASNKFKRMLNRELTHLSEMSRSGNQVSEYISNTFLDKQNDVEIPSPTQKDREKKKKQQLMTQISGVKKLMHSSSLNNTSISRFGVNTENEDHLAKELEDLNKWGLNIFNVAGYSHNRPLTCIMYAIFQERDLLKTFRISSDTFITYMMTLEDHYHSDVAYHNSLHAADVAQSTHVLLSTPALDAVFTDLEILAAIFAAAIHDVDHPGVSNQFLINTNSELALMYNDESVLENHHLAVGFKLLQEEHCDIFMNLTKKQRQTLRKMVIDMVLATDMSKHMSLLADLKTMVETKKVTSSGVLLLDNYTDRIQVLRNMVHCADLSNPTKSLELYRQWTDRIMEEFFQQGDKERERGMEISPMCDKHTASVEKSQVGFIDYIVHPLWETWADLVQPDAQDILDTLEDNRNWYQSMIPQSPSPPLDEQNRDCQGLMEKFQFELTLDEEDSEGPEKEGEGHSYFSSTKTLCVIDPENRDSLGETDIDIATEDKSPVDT
Cytochrome P450 3A4 (Homo sapiens), sequence (P08684 whole entry, looked up): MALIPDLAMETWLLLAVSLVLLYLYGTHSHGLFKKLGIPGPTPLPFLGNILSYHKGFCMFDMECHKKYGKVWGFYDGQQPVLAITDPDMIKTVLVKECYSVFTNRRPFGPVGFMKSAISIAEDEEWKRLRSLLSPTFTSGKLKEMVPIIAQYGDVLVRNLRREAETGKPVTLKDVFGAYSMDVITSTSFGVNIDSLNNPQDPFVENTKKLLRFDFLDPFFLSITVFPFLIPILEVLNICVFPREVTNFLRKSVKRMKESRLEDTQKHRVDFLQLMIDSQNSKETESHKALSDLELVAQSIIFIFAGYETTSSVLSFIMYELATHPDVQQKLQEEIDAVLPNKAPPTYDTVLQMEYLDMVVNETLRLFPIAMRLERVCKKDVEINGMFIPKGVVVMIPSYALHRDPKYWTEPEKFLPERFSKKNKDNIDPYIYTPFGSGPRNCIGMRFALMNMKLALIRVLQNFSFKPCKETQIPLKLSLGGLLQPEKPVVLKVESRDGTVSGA

Consider `O=C(c1csnn1)N1CCC[C@@]2(CCN(c3cccc(-c4ccccc4)c3)C2)C1`, for which the Potency in assay [1] is greater than 11.4 µM; in assay [5] it was greater than 46 µM. Also, the activity change, negative = inhibition in assay [2] was -28.1%; in assay [3], 12.1%. Moreover, in [4], the activity, negative = inhibition was 6.22%. Besides, the Potency entry in assay [6] and in [7] was “inactive” each time. Further, the outcome in assay [8] was inactive.
In the case of `O=C(Nc1cccc(F)c1)N1CCC2(CC1)CCN(C(=O)c1cccc(F)c1)CC2`, the values for the Potency in assay [1] and in assay [5] were greater than 11.4 µM and greater than 46 µM, respectively. Moreover, the activity change, negative = inhibition in assay [2] is -7.86%; in assay [3], 3.68%. Also, in [4], the activity, negative = inhibition is -6.46%. The Potency result in assay [6] and in assay [7] was “inactive” throughout. In [8], the result was inactive.
`O=C(c1csnn1)N1CCC2(CCCN(c3ncccn3)C2)CC1`: the Potency in [1] was greater than 11.4 µM; in assay [5] it was greater than 46 µM. Besides, the activity change, negative = inhibition in assay [2] is 5.51%; in [3], 2.44%. For the same compound, the activity, negative = inhibition in assay [4] was 1.38%. Moreover, the Potency result in assay [6] and in assay [7] was “inactive” throughout. The outcome in assay [8] was inactive.
For the compound `O=C(c1csnn1)N1CCC[C@@]2(CCN(c3ccccc3)C2)C1`, the Potency in [1] is greater than 11.4 µM; in assay [5], greater than 46 µM. Further, the figures for the activity change, negative = inhibition in [2] and in assay [3] were -5.43% and -8.4%, respectively. Moreover, the activity, negative = inhibition in assay [4] is -7.17%. The Potency entry in assay [6] and in assay [7] was “inactive” in each case. The result in assay [8] was inactive.
In the case of `N#Cc1ccc(CN2CC[C@@]3(CCCN(C(=O)c4ccco4)C3)C2)cc1`, the Potency was greater than 11.4 µM in [1] and greater than 46 µM in assay [5]. Further, the values for the activity change, negative = inhibition in assay [2] and in assay [3] were 0.694% and -6.92%, respectively. Besides, the activity, negative = inhibition in [4] is 12.6%. Further, the Potency result in assay [6] and in assay [7] was “inactive” throughout. In assay [8], the outcome was inactive.
On to `O=C(c1csnn1)N1CCC[C@@]2(CCN(Cc3ccccc3)C2)C1`, for which the Potency in assay [1] was greater than 11.4 µM; in [5], greater than 46 µM. The results for the activity change, negative = inhibition in [2] and in assay [3] were -14.5% and 1.87%, respectively. In addition, in assay [4], the activity, negative = inhibition was -1.23%. In addition, the Potency result in [6] and in assay [7] was “inactive” throughout. The outcome in [8] was inactive.
Turning to `COc1ccc(C(=O)N2CCC[C@@]3(CCN(Cc4nccs4)C3)C2)cc1`, the Potency in assay [1] is greater than 11.4 µM; in [5] it was greater than 46 µM. Besides, the activity change, negative = inhibition was -5.52% in [2] and -6.27% in [3]. For the same compound, the activity, negative = inhibition in assay [4] was -1.52%. In addition, the Potency result in [6] and in assay [7] was “inactive” in each case. In [8], the result was inactive.
Turning to `O=C(c1ccco1)N1CCC2(CC1)CN(c1ncccn1)C2`, the Potency was greater than 11.4 µM in [1], greater than 46 µM in assay [5] and 15.8 µM (active) in assay [10]. Moreover, the figures for the activity change, negative = inhibition in assay [2] and in assay [3] were -3.83% and 0.563%, respectively. In [4], the activity, negative = inhibition was 2.05%. In addition, the Potency result in assay [6], in assay [7] and in [9] was “inactive” in each case. The outcome in assay [8] was inactive.
Take `COCCn1c(=O)c(-c2ccc(OC)cc2)nc2cnc(Oc3ccc(OC)cc3)nc21`: the Potency was greater than 11.4 µM in assay [1] and greater than 46 µM in assay [5]. Besides, the activity change, negative = inhibition in assay [2] is -20.1%; in assay [3], 18%. Also, the activity, negative = inhibition in assay [4] was -7.21%. The Potency result in assay [6] and in [7] was “inactive” in each case. Also, in assay [8], the result was inactive.
